Assay results taken from PubChem BioAssay AID720504 (National Center for Advancing Translational Sciences (NCATS), 2013).
Among all 360,000 compounds or so, about 10,000 (2.8%) were called active. Roughly 4% stayed inconclusive and do not appear here. This is one part of a sample in which actives are shown more often than they occur. Unmarked numbers belong to inactive results. The call rests on the fitted dose curve; in most records, active means well fitted inhibition curve with a large enough effect; inconclusive means small, poorly fitted or top-dose-only effect; inactive means flat fitted curve, though single readings scatter.

biological target: Serine/threonine-protein kinase PLK1 (Homo sapiens) (UniProt P53350); assay: qHTS for Inhibitors of PLK1-PDB (polo-like kinase 1 - polo-box domain): Primary Screen; details: Plk1 PBD binding of FITC phosphopeptide, fluorescence polarization; further: nearly all actives have a fitted effect of over 65% in size; on max response, negative = inhibition: series mostly up to about 57 µM
On the % scale 0 is the no-effect control and ±100 the full control effect; potency means the concentration at half of the fitted maximal effect.

Serine/threonine-protein kinase PLK1 (Homo sapiens), sequence (P53350 whole entry, looked up, the tested form may be a part): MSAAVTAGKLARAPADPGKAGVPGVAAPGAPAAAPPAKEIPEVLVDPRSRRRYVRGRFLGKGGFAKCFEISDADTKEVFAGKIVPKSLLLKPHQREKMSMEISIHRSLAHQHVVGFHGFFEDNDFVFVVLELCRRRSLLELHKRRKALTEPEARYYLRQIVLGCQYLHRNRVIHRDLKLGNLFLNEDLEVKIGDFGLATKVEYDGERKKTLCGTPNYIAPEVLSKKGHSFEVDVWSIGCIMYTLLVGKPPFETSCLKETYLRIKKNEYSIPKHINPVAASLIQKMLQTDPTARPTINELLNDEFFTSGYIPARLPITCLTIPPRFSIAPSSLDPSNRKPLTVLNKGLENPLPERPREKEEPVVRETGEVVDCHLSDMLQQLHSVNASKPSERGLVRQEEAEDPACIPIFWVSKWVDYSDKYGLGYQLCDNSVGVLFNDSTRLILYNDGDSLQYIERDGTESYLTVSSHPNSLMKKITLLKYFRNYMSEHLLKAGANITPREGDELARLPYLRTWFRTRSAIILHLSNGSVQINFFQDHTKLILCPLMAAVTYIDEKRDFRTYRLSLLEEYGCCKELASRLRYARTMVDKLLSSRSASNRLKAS

SMILES	max response, negative = inhibition [%]	Potency
C=CCOc1ccc(/C=N/n2cncn2)cc1OC	-1.5	–
CCOC(=O)c1ccc(Nc2cc3ccccc3c(=O)[nH]2)cc1	-11.1	–
CCn1c(=S)sc2c(=O)n(CC(=O)Nc3ccc(OC)cc3)c(C)nc21	–	33.6 µM (active)
O=C(Cc1ccc([N+](=O)[O-])cc1)NCCS(=O)(=O)N1CCN(c2ccccc2)CC1	-7.66	–
Cc1ccc([C@H]2C[C@H](O)[C@@H](n3cc(COC(=O)c4ccccc4)nn3)CN2CC2CCCCC2)cc1	7.82	–
S=c1[nH]nc(Nc2ccccc2)s1	–	23.8 µM (active)
O=S(=O)(NC(=S)Nc1ccccc1)c1ccc(F)cc1	–	23.8 µM (active)
O=C1c2ccccc2C(=O)N1CCCCCCN1C(=O)c2ccccc2C1=O	-2.55	–
Cc1c(NC(=O)CSc2nnc(-c3cccnc3)n2N)c(=O)n(-c2ccccc2)n1C	-7.37	–
FC(F)(F)c1cccc(-c2nc3ccccc3n2C(c2ccccc2)c2nc3ccccc3[nH]2)c1 (stereo unspecified)	-0.5	–
CCc1ccc(C2C(C#N)=C(N)N(N(C)C)C3=C2C(=O)CCC3)s1 (stereo unspecified)	2.14	–
CCCCN1C(=O)C(CC(=O)NC(c2ccccc2)c2ccccc2)CC(C(=O)N2CCOCC2)=C1C (stereo unspecified)	-4.16	–
O=C(CSc1nc2[nH]ncc2c(=O)[nH]1)Nc1ccc(F)cc1	-1.42	–
COc1ccc(-n2cc(-c3ccccc3)c3c(=S)nc[nH]c32)cc1	-12.3	–
O=C(COC(=O)c1ccccc1)Nc1cccc(S(=O)(=O)N2CCOCC2)c1	10.6	–
CCCCNC(=O)C[C@@H]1C[C@@]2(C(=O)OCC)CCC=C2N(Cc2cccc3ccccc23)C1=O	-0.117	–
Cc1ccccc1C#CC1=CC(=O)CC(C)(C)C1	-11.2	–
COC(=O)c1sccc1NC(=O)c1ccc(Cl)cc1	-7.12	–
CSc1ccc(CN2CCC2(C)C(=O)NCc2ccccc2Br)cc1 (stereo unspecified)	2.74	–
CCCOC(=O)c1ccc(N2C(=O)c3ccccc3C2=O)cc1	-2.78	–
Cc1cccc(OCC(O)Cn2c(N3CCCCC3)nc3c2c(=O)[nH]c(=O)n3C)c1 (stereo unspecified)	-3.66	–
NS(=O)(=O)c1ccc(CNC(=O)c2cnccn2)cc1	–	16.8 µM (active)

SMILES	max response, negative = inhibition [%]	Potency
Cc1ccsc1/C=N/n1c(=S)[nH]nc(C)c1=O	-9.18	–
COC(=O)C1=C(N)Oc2cc(C)[nH]c(=O)c2C1c1ccc(Cl)cc1 (stereo unspecified)	–	23.8 µM (active)
COc1ccc(Cc2n[nH]c(=S)n2NC(=O)Nc2ccc(C)cc2)cc1	-9.65	–
O=C(C[C@H]1CC[C@H]2[C@@H](COC[C@H](O)CN2C(=O)c2ccccn2)O1)N1CCN(c2ccccc2)CC1	-2.29	–
O=C(NC1CCN(C(=S)NCc2ccco2)CC1)c1ccc(F)cc1	–	23.8 µM (active)
CC(C)Oc1ccc(CC(=O)NNC(=S)Nc2ccc(Br)cc2)cc1	–	13.4 µM (active)
C#CCOc1ccc(/C=C2/C(=O)ON=C2C)cc1OCC	–	2.12 µM (active)
CC1(C(=O)NS(=O)(=O)c2cccs2)CCN1C(=O)Cc1ccc(-c2ccccc2)cc1 (stereo unspecified)	-1.09	–
CC1=C/C(=N\OS(=O)(=O)c2ccccc2)C=CC1=O	–	1.26 µM (active)
CC1CCN(C(=S)c2ccc(-c3ccc(Cl)cc3Cl)o2)CC1	–	21.2 µM (active)
O=C1NC[C@@H](CCCCN2CCN(CCc3ccc(O)cc3)C(=O)C2=O)N(CC2CCCCC2)C1=O	-8.33	–
Cc1ccccc1CSc1nnc(-c2ccccc2)c(=O)[nH]1	-22.2	–
COc1ccccc1N1CC(C(=O)Nc2nnc(SCC(=O)NC(C)C)s2)CC1=O (stereo unspecified)	-26.4	–
COC(=O)[C@@]1(Cc2ccc(F)cc2)[C@H]2c3cc(C(=O)N(C)C)n(CCc4c[nH]c5ccc(OC)cc45)c3C[C@H]2CN1C(=O)c1ccccc1	-0.876	–
COc1cc(NC(=O)C2=C(C)OCCS2)c(Cl)cc1C(=O)NCCCN1CCCC(C)C1 (stereo unspecified)	-4.33	–
C#CCOc1ccc(/C=C2/C(=O)NN(c3ccccc3)C2=O)cc1OC	–	18.9 µM (active)
CN1CCN(c2ccc(NC(=O)c3ccc4c(c3)[nH]c(=O)n4Cc3ccc(F)cc3)cc2)CC1	-2.57	–
N#Cc1c(-c2ccc(F)cc2)nc(-c2ccccc2)[nH]c1=O	-13.6	–
O=C(Nc1ccccc1)C1CCN(C(=O)c2ccc(Br)cc2)CC1	1.93	–
CCCCC[C@H](C)N1C[C@@H](COCc2ccccc2)Oc2cc(N3CCC[C@@H]3CO)ccc2S1(=O)=O	-6.61	–
CC1=C(C(=O)N2CCOCC2)CC(CC(=O)NCCCN(C)C)C(=O)N1Cc1ccc(C(C)(C)C)cc1 (stereo unspecified)	-2.35	–
Cc1csc(SCC(=O)Nc2ccc(C)c(S(=O)(=O)N(C)C)c2)n1	-2.14	–

SMILES	max response, negative = inhibition [%]	Potency
COCCCNC(=O)Cn1c(=O)n(Cc2ccccc2Cl)c(=O)c2cc(OC)c(OC)cc21	–	29.9 µM (active)
Cc1ccc(C(=O)N2CCCCCC2)cc1Br	–	26.7 µM (active)
C[C@H]1NS(=O)(=O)c2cc(Cl)ccc2O[C@@H]1c1ccccc1	-5.69	–
O=C(NCC(F)(F)F)c1ccc(S(=O)(=O)NCCc2ccc3c(c2)OCCO3)cc1	-0.767	–
CC(=O)Nc1cc(-c2ccc(N3CCN(C)CC3)cc2)cn2c(-c3ccc(F)cc3)cnc12	1.71	–
CCOC(=O)N1CCN(C(=O)C[C@@H]2C[C@@]3(C(=O)OC)CCCCC=C3N(CCC3=CCCCC3)C2=O)CC1	4.13	–
CCN(CC)C(=O)C1=C(C)N(Cc2ccc(OC)cc2)C(=O)C(CC(=O)NCc2ccco2)C1 (stereo unspecified)	5.53	–
CN(C)c1ccc(/C=N/NC(=O)C(O)c2ccc(Br)cc2)cc1 (stereo unspecified)	-14.9	–
COc1ccc(CNC(=O)COC(=O)C(CCSC)N2C(=O)c3ccccc3C2=O)cc1 (stereo unspecified)	-13.1	–
O=c1cnnc(Nc2ccccc2)[nH]1	-9.72	–
COCCCn1c(C(=O)NC2CCCCC2)cc2c(=O)n3cccc(C)c3nc21	-6.64	–
CCN(CC)C(=O)c1sc2nc(-c3ccccc3)ccc2c1N	-8.25	–
Cc1ccccc1S(=O)(=O)Cc1ccc(C(=O)NCCN2CCCCC2C)o1 (stereo unspecified)	1.66	–
CC(=O)N1Cc2ccccc2CC1C(=O)O (stereo unspecified)	–	2.67 µM (active)
Clc1c(OCCCn2ccnc2)ccc2ccccc12	-25.1	–
CCOc1ccc2nc(NCCNC(=O)C(C)(C)C)c(C)cc2c1	–	26.7 µM (active)
CCCn1c(SCC(N)=O)nnc1C(C)C	-6.68	–
C=CCOc1ccccc1CNn1c(C)n[nH]c1=S	-12.8	–
COc1ccc(S(=O)(=O)N2CCCCCC2)cc1C(=O)N(C)Cc1cccc(OC)c1OC	-7.8	–
CN1CCN(c2nc3c(c(=O)[nH]c(=O)n3C)n2Cc2cccc3ccccc23)CC1	-17.6	–
COc1ccc(CNC(=O)CN2C(=O)c3ccccc3S2(=O)=O)cc1	–	26.7 µM (active)
CCOC(=O)c1c(NC(=S)NC(=O)/C=C/c2cccs2)sc(C)c1C	-3.87	–

SMILES	max response, negative = inhibition [%]	Potency
O=C(NC(=S)Nc1ccc(Cl)c(C(=O)O)c1)c1cncc(Br)c1	-11.2	–
COc1ccc(NS(=O)(=O)c2ccc(NC(=S)NC(=O)CC(C)C)cc2)cc1	-14.2	–
COc1ccccc1CNc1nc(Nc2ccccc2Cl)c2sccc2n1	5.05	–
CCOc1ccc(-n2c(N)c(C(=O)NCC3CCCO3)sc2=S)cc1 (stereo unspecified)	–	23.8 µM (active)
CC(C)c1cccc(C(C)C)c1Nc1cn[nH]c1	3.35	–
CCOC(=O)C(NC(C)=O)C(=O)Nc1ccc(OC)cc1 (stereo unspecified)	-7.21	–
CCCNC(=O)C[C@@H]1CC[C@@H]2[C@H](COC[C@H](O)CN2C(=O)c2cc(Cl)cc(Cl)c2)O1	-0.764	–
O=C(NN=Cc1ccccc1O)NN=Cc1ccccc1O	-11.7	–
CCCC/S(C)=N/S(=O)(=O)c1ccc(C)cc1 (stereo unspecified)	-5.69	–
COc1ccc(NC(=O)ON=C2c3ccccc3-c3ccccc32)cc1	-8.43	–
COc1ccc(NC(=O)Cn2c(-c3ccc(OC)cc3)cn(-c3ccc(C)cc3)c2=O)cc1	-2.89	–
NS(=O)(=O)c1ccc(CNC(=O)c2cccc(Oc3ccccc3)c2)cc1	-1.88	–
CCc1nnc(NC(=O)c2ccco2)s1	-6.68	–
CCS(=O)(=O)c1cc([N+](=O)[O-])c(Sc2ccccc2N)s1	–	23.8 µM (active)
O=C(NCCS(=O)(=O)N1CCN(c2ccccc2)CC1)c1cc(=O)c2ccccc2o1	-10.4	–
CC1CCC(NS(=O)(=O)c2ccc3c(c2)n(C)c(=O)c(=O)n3C)CC1 (stereo unspecified)	-1.85	–
Cc1nn(C)cc1N1C(=O)c2cccc3c(N)ccc(c23)C1=O	–	2.38 µM (active)
O=C(NCc1ccccc1Cl)c1csc([C@@H]2O[C@H](CO)[C@@H](O)[C@H]2O)n1	-2.33	–
COc1ccc(CNC(=O)/C(C#N)=C/c2cccc(OC)c2OC)cc1	-17	–
COc1ccc(N(CC(=O)Nc2cc(OC)ccc2OC)S(=O)(=O)c2c(C)noc2C)cc1	2.36	–
